Reference: ChEMBL document CHEMBL3988442, “University of Dundee, Small-Polar-MMV Screening Library” (2021)

molecular target: T1, Aspartate--tRNA(Asp/Asn) ligase (Mycobacterium tuberculosis (strain ATCC 25618 / H37Rv)) (UniProt P9WFW3); assay: Assay for Asp RNA synthetase-1 from Mycobacterium tuberculosis; assay type: functional; design: scale not given: in the data most compounds retested in dose-response had high values; conditions: 30 µM
T1 sequence (whole entry): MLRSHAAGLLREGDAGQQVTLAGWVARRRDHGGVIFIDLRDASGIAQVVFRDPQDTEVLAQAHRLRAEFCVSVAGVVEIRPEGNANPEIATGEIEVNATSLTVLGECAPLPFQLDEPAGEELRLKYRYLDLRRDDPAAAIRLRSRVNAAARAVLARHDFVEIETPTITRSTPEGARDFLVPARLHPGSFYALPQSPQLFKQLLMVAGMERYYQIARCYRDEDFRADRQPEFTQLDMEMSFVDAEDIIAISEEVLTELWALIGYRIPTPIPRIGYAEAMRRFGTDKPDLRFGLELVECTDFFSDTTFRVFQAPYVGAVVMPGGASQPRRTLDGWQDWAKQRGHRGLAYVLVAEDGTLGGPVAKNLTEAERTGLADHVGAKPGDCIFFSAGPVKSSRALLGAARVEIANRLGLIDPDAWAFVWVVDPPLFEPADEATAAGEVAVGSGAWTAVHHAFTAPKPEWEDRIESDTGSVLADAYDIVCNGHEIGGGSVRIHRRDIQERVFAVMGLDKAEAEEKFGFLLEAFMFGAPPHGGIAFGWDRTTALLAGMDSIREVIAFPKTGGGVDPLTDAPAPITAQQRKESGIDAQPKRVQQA

How did the Percent Effect turn out when `O=C(NCc1ccncc1)N(Cc1ccccc1F)C1CC1` was run?
Its Percent Effect is -1.67%.

With `CCc1nc(NS(=O)(=O)c2cc(C)ccc2F)no1` as the compound, how does the Percent Effect read?
The Percent Effect was -2.52%.

How did the Percent Effect turn out when `CCC(=O)N1CCc2[nH]cnc2C12CCN(C(=O)c1snnc1C)CC2` was run?
Its Percent Effect is 1.62%.

With `CN(C)CCn1c(=O)oc2ccc(NC(=O)CC(C)(C)C)cc21` as the compound, how does the Percent Effect read?
The Percent Effect was 0.793%.

`O=C(NCCCc1ccncc1)C1CCCN(Cc2ccco2)C1` (centres undefined) was tested. Which Percent Effect did it give?
Its Percent Effect is 2.17%.

For `FC(F)(F)COCCN1CCCC(c2noc(C3CC3)n2)C1` (centres undefined), which Percent Effect is on record?
Its Percent Effect is -0.517%.

How did the Percent Effect turn out when `CCCn1cc(C(=O)N(C)Cc2nc(-c3ccccn3)no2)c(C)n1` was run?
Its Percent Effect is -0.218%.

For `COc1ccc(NC(=O)CCC2CCCN(Cc3ncon3)C2)c(C)c1` (centres undefined), which Percent Effect is on record?
The Percent Effect was 1.11%.

With `CCc1ncc(C(=O)NCCNC(=O)Cc2ccc(F)cc2)s1` as the compound, how does the Percent Effect read?
The Percent Effect was -2.42%.

How did the Percent Effect turn out when `CC(C)c1ncc(CN2C[C@@H](CN3CCC(CO)CC3)[C@@H](CO)C2)cn1` was run?
The Percent Effect was -1.92%.

How did the Percent Effect turn out when `CCOc1cccc(C(C)NCc2ccc(OC)c(OC)c2OC)c1` (centres undefined) was run?
The Percent Effect was -1.94%.

For `CN(C)CCCNC(=O)c1cc(Br)c2c(c1)OCCO2`, which Percent Effect is on record?
Its Percent Effect is 0.724%.

Which Percent Effect does the source give for `CCC(C(=O)NCc1ccncc1)N(c1ccc(OC)cc1)S(C)(=O)=O` (centres undefined) here?
The Percent Effect was 1.25%.

Which Percent Effect does the source give for `Cc1nccn1CCC1CCCCN1C(=O)c1ccc2[nH]nnc2c1` (centres undefined) here?
Its Percent Effect is 1.02%.

With `N#Cc1cccc(CS(=O)(=O)NCC(O)Cc2ccccc2)c1` (centres undefined) as the compound, how does the Percent Effect read?
Its Percent Effect is -0.908%.

For `N#Cc1ccc(C2CC(=O)Nc3c2cnn3C2CCCC2)cc1` (centres undefined), which Percent Effect is on record?
The Percent Effect was -5.3%.

With `O=C(CN1CCNCC1)N1CC[C@@H](c2ccc3ccccc3c2)[C@H](O)C1` as the compound, how does the Percent Effect read?
Its Percent Effect is -0.747%.

For `NC(=O)C1CCCN1Cc1cccc(NC(=O)c2ccsc2)c1` (centres undefined), which Percent Effect is on record?
The Percent Effect was 2.98%.

Which Percent Effect does the source give for `COCCN(C)CC(=O)N1C[C@H]2CC[C@@H]1CN(C(=O)c1ccncc1)C2` here?
The Percent Effect was -1.85%.
